Several values for one entry are separate records, joined by “and”; a condition that tells them apart may be missing. Equal entries are not always repeated. The source holds several records for some structures; these can differ, active in one and inactive in another. Activity calls are given as the source filed them. Unless noted, calls follow the shape of the dose curve; as a rule, active = well fitted curve in the direction sought with a large enough effect in the repeat runs; inconclusive = weak or mixed curves; inactive = no such curve, though single readings can be large; an effect the other way counts as inactive or inconclusive.

Experiment [1] in a line: qHTS assay to identify small molecule antagonists of the thyroid receptor (TR) signaling pathway - cell viability counter screen (AID 743064). Also: nearly all actives have a fitted effect of over 50% in size. Also: potency is read from the fitted curve at half-maximal effect. The method in brief:
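Rat GH3 pituitary tumor cells stably expressing two TR response elements driving luciferase were plated, rested 4 h, then dosed with library compounds and T3 (1 nM final). After 23.5 h at 37 °C, CellTiter-Fluor was added for 30 min and fluorescence recorded.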
(Quantitative high-throughput screening tests each substance at several concentrations.)

The nature of experiment [2]: qHTS assay to identify small molecule antagonists of the thyroid receptor (TR) signaling pathway (AID 743065). Also: nearly all actives have a fitted effect of over 55% in size. Also: potency is read from the fitted curve at half-maximal effect. Put shortly: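 GH3.TRE-Luc rat pituitary cells carrying two TR response elements driving luciferase were plated for 4 h, given compound plus 1 nM T3 (final), and incubated 23.5 h at 37 C. ONE-Glo luminescence measured reporter inhibition; CellTiter-Fluor fluorescence tracked cytotoxicity.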

Experiment [3] relates to thyroid hormone receptor (rat, GH3 cells). Kind of experiment: qHTS assay to identify small molecule agonists of the thyroid receptor (TR) signaling pathway (AID 743066; calls by dose curve).
In experiment [4] the target is Estrogen receptor (Homo sapiens) (UniProt P03372). Kind of experiment: qHTS assay to identify small molecule antagonists of the estrogen receptor alpha (ER-alpha) signaling pathway (AID 743069; active = well fitted curve in the direction sought with a large enough effect in the signal ratio in the repeat runs, not every such curve was filed as active; inconclusive = weak or mixed curves, or effect the other way; inactive = no such curve, though single readings can be large or run the other way; the % refers to the signal ratio; also: potency is read from the fitted curve at half-maximal effect). Put shortly:
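Screening used a UAS-driven beta-lactamase reporter integrated into HEK293 cells expressing ER-alpha, stimulated with 17beta-estradiol alongside test compounds over 18 hr at 37C; signal came from LiveBLAzer B/G FRET fluorescence.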

Experiment [5] is described as follows: qHTS assay to identify small molecule antagonists of the estrogen receptor alpha (ER-alpha) signaling pathway - cell viability counter screen (AID 743074; calls by dose curve; also: nearly all actives have a fitted effect of over 45% in size; also: potency is read from the fitted curve at half-maximal effect).
Experiment [6] deals with Estrogen receptor (Homo sapiens) (UniProt P03372). Put plainly: qHTS assay to identify small molecule agonists of the estrogen receptor alpha (ER-alpha) signaling pathway (AID 743075; calls by dose curve; also: potency is read from the fitted curve at half-maximal effect).
Experiment [7] has the same target. Put plainly: qHTS assay to identify small molecule agonists of the estrogen receptor alpha (ER-alpha) signaling pathway using the BG1 cell line (AID 743079). Also: nearly all actives have a fitted effect of over 20% in size. Also: potency is read from the fitted curve at half-maximal effect.
Experiment [8] in a line: qHTS assay to identify small molecule antagonists of the estrogen receptor alpha (ER-alpha) signaling pathway using the BG1 cell line (AID 743080; calls by dose curve;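 also: BG1 cells stimulated with 17beta-estradiol alongside compound; series mostly up to about 70 µM; nearly all actives have a fitted effect of over 25% in size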). The method in brief:
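After 5 days in phenol-red-free 10% charcoal-stripped FBS medium, BG1-Luc-4E2 cells were seeded, left 24 h at 37 C, co-treated with compounds and 17beta-estradiol for 21.5 h, then assayed for viability and luciferase.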

Experiment [9] in a line: qHTS assay to identify small molecule antagonists of the estrogen receptor alpha (ER-alpha) signaling pathway using the BG1 cell line - cell viability counter screen (AID 743081).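 Also: compound given together with 17beta-estradiol as the ER stimulus; nearly all actives have a fitted effect of over 45% in size.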 Also: potency is read from the fitted curve at half-maximal effect.
A further experiment has as its target Aromatase (Homo sapiens) (UniProt P11511). Put plainly: qHTS assay to identify aromatase inhibitors (AID 743083). Also: nearly all actives have a fitted effect of over 55% in size. Also: potency is read from the fitted curve at half-maximal effect.

Aromatase (Homo sapiens), sequence (P11511 whole entry, looked up): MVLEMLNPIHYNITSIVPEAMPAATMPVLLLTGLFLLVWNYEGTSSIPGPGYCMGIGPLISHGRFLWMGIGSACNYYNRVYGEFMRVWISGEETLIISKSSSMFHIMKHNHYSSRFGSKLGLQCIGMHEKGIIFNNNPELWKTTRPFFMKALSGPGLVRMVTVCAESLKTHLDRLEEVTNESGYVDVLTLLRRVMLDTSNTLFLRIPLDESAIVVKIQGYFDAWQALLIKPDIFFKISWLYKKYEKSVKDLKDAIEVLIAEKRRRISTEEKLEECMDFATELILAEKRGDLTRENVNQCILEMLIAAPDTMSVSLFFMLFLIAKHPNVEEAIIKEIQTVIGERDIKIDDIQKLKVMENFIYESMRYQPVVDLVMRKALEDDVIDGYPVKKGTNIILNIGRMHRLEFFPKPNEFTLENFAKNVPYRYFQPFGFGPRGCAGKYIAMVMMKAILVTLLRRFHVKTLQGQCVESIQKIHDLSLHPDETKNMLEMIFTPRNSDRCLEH
Estrogen receptor (Homo sapiens), sequence (P03372 whole entry, looked up): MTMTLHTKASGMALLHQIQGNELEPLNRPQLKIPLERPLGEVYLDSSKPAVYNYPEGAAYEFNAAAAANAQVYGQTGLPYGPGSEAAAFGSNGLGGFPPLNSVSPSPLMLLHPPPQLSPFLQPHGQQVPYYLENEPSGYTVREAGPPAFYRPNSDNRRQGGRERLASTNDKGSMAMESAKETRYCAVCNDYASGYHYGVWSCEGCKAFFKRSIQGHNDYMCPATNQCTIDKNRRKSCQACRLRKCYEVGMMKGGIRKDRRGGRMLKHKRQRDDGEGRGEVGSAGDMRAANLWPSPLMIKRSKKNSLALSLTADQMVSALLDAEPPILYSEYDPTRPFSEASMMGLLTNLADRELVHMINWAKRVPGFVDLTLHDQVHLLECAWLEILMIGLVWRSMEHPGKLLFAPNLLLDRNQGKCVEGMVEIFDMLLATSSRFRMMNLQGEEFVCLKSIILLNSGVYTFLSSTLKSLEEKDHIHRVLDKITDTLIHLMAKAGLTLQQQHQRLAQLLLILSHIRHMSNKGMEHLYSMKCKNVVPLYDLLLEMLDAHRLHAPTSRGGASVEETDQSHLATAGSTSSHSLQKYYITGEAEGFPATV

On to `CC(C)(C)c1cccc(C(C)(C)C)c1O`, for which the Potency result in experiment [1], in experiment [2], in experiment [3], in experiment [4], in [5] and in [6] was “inactive” throughout. For the same compound, the Potency result (in experiment [7]; in experiment [8]; in experiment [9]; with Aromatase (Homo sapiens)) was “inactive” in each case.
Consider `Nc1cc([N+](=O)[O-])ccc1C(=O)O`, for which the Potency result in experiment [1], in experiment [2], in experiment [3], in [4], in experiment [6] and in experiment [8] was “inactive” each time. Besides, the Potency entry (in [9]; in the experiment with Aromatase (Homo sapiens)) was “inactive” in each case. Further, the Potency result in experiment [7] is “inactive and 77 µM (active)”.
As for `O=C(O)CCCC(=O)O`, the Potency entry in experiment [1], in [2], in [3], in [4], in experiment [6] and in [7] was “inactive” in each case. In addition, the Potency entry (in [8]; in experiment [9]; in the experiment with Aromatase (Homo sapiens)) was “inactive” in each case.
In the case of `O=[Se](O)O`, the Potency result in experiment [1], in [2], in experiment [3], in experiment [5], in experiment [6] and in [7] was “inactive” each time. For the same compound, the Potency entry (in [8]; with Aromatase (Homo sapiens)) was “inactive” each time. For the same compound, the Potency is 43.7 µM [inconclusive] (active) and inactive in [4]; 6.87 µM (active) and inactive in experiment [9].
With `CCCCCCCC/C=C\CCCCCCCC(=O)O`, the Potency result in experiment [1], in experiment [2], in [3], in experiment [4], in [5] and in [6] was “inactive” throughout. Besides, the Potency result (in [7]; in experiment [8]; in [9]; in the experiment with Aromatase (Homo sapiens)) was “inactive” in each case.
For the compound `Cc1ccc(C(C)(C)C)c(O)c1`, the Potency in experiment [2] is 54.5 µM (active). Besides, the Potency result in [3], in experiment [4], in experiment [5], in experiment [6], in [7] and in experiment [8] was “inactive” throughout. Besides, the Potency result in experiment [9] was “inactive”.
Regarding `Nc1ccc2c(O)cc(S(=O)(=O)O)cc2c1`, the Potency result (in experiment [1]; in [3]; in experiment [5]; in [9]; with Aromatase (Homo sapiens)) was “inactive” throughout. The Potency in experiment [2] is 54.5 µM (active).
As for `C=CC(=O)OCCCC`, the Potency result (in experiment [1]; in [2]; in experiment [3]; in experiment [9]; in the experiment with Aromatase (Homo sapiens)) was “inactive” in each case.
As for `CC1(C)OC(=O)NC1=O`, the Potency result (in experiment [1]; in experiment [2]; in experiment [3]; in [5]; in [9]; with Aromatase (Homo sapiens)) was “inactive” in each case.
`C=C[C@H]1CN2CC[C@H]1C[C@@H]2[C@@H](O)c1ccnc2ccc(OC)cc12`: the Potency entry (in experiment [1]; in experiment [5]; in [9]; in the experiment with Aromatase (Homo sapiens)) was “inactive” throughout.
In the case of `C/C=C/C(=O)N(CC)c1ccccc1C`, the Potency result in [2], in experiment [3], in experiment [4], in experiment [5], in experiment [6] and in experiment [7] was “inactive” throughout. Moreover, the Potency result (in [8]; in [9]; with Aromatase (Homo sapiens)) was “inactive” each time.
With `C=CC(C)(O)CCC=C(C)C` (stereo not given), the Potency result (in experiment [1]; in [2]; in experiment [3]; in experiment [5]; in [9]; with Aromatase (Homo sapiens)) was “inactive” in each case.
`O=C(CCCN1CCC(O)(c2ccc(Cl)cc2)CC1)c1ccc(F)cc1`: the Potency was 21.1 µM (active) and 54.5 µM (active) in experiment [1]; 26.6 µM (active) and 61.1 µM (active) in experiment [2]. Moreover, the Potency entry (in [5]; in experiment [9]; with Aromatase (Homo sapiens)) was “inactive” throughout.
As for `NCCN`, the Potency entry (in experiment [1]; in experiment [4]; in experiment [5]; in experiment [8]; in experiment [9]; with Aromatase (Homo sapiens)) was “inactive” each time. In addition, the Potency was 213 nM [inconclusive] (active) and inactive in experiment [6]; 37.6 nM (active) and inactive in experiment [7].
In the case of `CCCCCCOCCOCCO`, the Potency result (in experiment [1]; in experiment [2]; in [3]; in [5]; in experiment [9]; in the experiment with Aromatase (Homo sapiens)) was “inactive” each time.
Regarding `CNC[C@H](O)c1ccc(O)c(O)c1`, the Potency entry in experiment [2], in experiment [3], in [4], in [5], in [6] and in experiment [7] was “inactive” throughout. Moreover, the Potency entry (in experiment [8]; in experiment [9]; with Aromatase (Homo sapiens)) was “inactive” throughout.
On to `O=C(O)CCCCCCCCCCCC(=O)O`, for which the Potency result (in [1]; in experiment [2]; in [3]; in [9]; in the experiment with Aromatase (Homo sapiens)) was “inactive” throughout. The Potency entry in experiment [5] is “inactive and 4.36 µM (active)”.
On to `FC(F)(F)C(Cl)Br` (stereo not given), for which the Potency entry in experiment [2], in experiment [3], in experiment [4], in [5], in [6] and in experiment [7] was “inactive” throughout. For the same compound, the Potency result (in experiment [8]; in experiment [9]; in the experiment with Aromatase (Homo sapiens)) was “inactive” each time.
In the case of `CCC/C=C/C=O`, the Potency entry in experiment [2], in experiment [3], in [4], in experiment [5], in experiment [6] and in experiment [7] was “inactive” throughout. Moreover, the Potency entry (in [8]; in [9]; with Aromatase (Homo sapiens)) was “inactive” throughout.
Take `CC(C)=CCO`: the Potency entry in experiment [2], in [3], in experiment [4], in [5], in [6] and in experiment [7] was “inactive” each time. In addition, the Potency result (in [8]; in [9]; with Aromatase (Homo sapiens)) was “inactive” each time.
For `C=C[C@@]1(C)CC(=O)[C@]2(O)[C@@]3(C)[C@@H](O)CCC(C)(C)[C@@H]3[C@H](O)[C@H](OC(C)=O)[C@@]2(C)O1`, the Potency result in experiment [1], in experiment [2], in experiment [3], in [5] and in [6] was “inactive” in each case. Also, in the experiment with Aromatase (Homo sapiens), the Potency is 1.19 µM (active) and 969 nM (active).
With `CCCCCCCCCCC(CO)CCCCCCCC` (stereo not given), the Potency result (in experiment [1]; in [2]; in experiment [3]; in [5]; in experiment [9]; in the experiment with Aromatase (Homo sapiens)) was “inactive” each time.

Source of the values: PubChem BioAssay (Tox21).
